A selection: hits, their analogues and other compounds. The true share with any hit is near 3.5%.
Anthrax LF inh2 – blocks Bacillus anthracis lethal factor protease | inhibition, % at 10 µM | multiplex microsphere protease cleavage assay, LF | 360,000 tested, 0.12% active
Target sequence (P15917 whole entry, looked up): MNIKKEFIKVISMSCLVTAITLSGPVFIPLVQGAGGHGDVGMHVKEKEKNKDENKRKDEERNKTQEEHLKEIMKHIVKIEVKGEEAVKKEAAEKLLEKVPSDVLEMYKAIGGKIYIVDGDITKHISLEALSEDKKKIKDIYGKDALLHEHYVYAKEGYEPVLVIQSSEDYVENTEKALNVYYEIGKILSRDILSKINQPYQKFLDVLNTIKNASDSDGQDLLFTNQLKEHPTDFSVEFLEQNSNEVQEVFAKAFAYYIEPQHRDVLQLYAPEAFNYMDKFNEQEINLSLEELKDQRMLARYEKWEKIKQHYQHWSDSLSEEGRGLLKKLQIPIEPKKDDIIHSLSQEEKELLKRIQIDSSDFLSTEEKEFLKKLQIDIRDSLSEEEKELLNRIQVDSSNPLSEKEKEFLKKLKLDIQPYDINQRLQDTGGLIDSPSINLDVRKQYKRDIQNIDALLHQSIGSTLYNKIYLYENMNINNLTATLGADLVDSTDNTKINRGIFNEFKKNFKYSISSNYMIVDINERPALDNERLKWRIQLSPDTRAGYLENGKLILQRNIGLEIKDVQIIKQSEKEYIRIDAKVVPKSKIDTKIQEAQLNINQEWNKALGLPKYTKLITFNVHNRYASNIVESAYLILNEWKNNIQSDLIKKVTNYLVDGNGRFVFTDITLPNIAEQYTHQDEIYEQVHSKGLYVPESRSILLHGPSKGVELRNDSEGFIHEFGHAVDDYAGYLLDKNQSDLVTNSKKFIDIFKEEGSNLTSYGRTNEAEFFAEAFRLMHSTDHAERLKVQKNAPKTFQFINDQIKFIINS
BoNT-F LC inh – blocks Botulinum neurotoxin F light chain protease; 360,000 tested, 0.22% active; Multiplex microsphere protease cleavage assay, flow cytometry; inhibition, % at 10 µM; in the data active = inhibition above about 35%, passing the limit was not always enough; inconclusive = no clear call, values can overlap the other calls
Autofluor counter – counter-screen for toxin protease inhibitors: compound fluorescence. compound autofluorescence counterscreen, microsphere flow cytometry; active compounds read high. fluorescence intensity (no concentration beside the values). 360,000 tested, 3.1% active. AID 624483; in the data active = fluorescence intensity above about 16000; inconclusive = no clear call, values can overlap the other calls
3CLpro inhibitor – SARS-CoV 3CLpro protease inhibition. P0C6X7. 290,000 tested, 0.14% active. AID 1706. inhibition, % at 6 µM. recombinant SARS-CoV 3CLpro, quenched FRET peptide cleavage; in the data active = inhibition above about 12%
BoNT A protease – blocks Botulinum neurotoxin A light chain protease | multiplex microsphere protease substrate cleavage, flow cytometry | inhibition, % at 10 µM | 360,000 tested, 0.17% active
Hits are given with their value. Rule as the data show it, unless noted: active = inhibition above about 30%; inconclusive = no clear call, values can overlap the other calls; inactive = below that.

Results for Cn1cnnc1SCC(=O)N(Cc1ccc2c(c1)OCO2)C1(C(=O)NC2CCCCC2)CCCC1 ?
Anthrax LF inh2: inactive; BoNT-F LC inh: inactive; Autofluor counter: 22413; 3CLpro inhibitor: inactive; BoNT A protease: inactive

How did Fc1cccc(F)c1/C=C/c1ccc2ccccc2n1 do in these assays?
Anthrax LF inh2: inactive; BoNT-F LC inh: inactive; Autofluor counter: inactive; 3CLpro inhibitor: inactive; BoNT A protease: inactive

How did Cc1cc(C(=O)Nc2nnc(C(F)(F)F)s2)no1 do in these assays?
Anthrax LF inh2: inactive; BoNT-F LC inh: inactive; Autofluor counter: 22963; 3CLpro inhibitor: inactive; BoNT A protease: inactive

Results for O=C(Nc1ccc(N2CCN(C(=O)c3ccccc3)CC2)c(Cl)c1)c1ccc(Br)o1 ?
Anthrax LF inh2: inactive; BoNT-F LC inh: inactive; Autofluor counter: 23206; 3CLpro inhibitor: inactive; BoNT A protease: inactive

What do the screens show for `CCc1nc(SCC(=O)N2CCN(C(=O)c3ccco3)CC2)c2c3c(sc2n1)CCCC3`?
Anthrax LF inh2: inactive; BoNT-F LC inh: inactive; Autofluor counter: inactive; 3CLpro inhibitor: inactive; BoNT A protease: inactive

How did CC(=O)Nc1ccc(Cl)c(C(N)=O)c1 do in these assays?
Anthrax LF inh2: inactive; BoNT-F LC inh: inactive; Autofluor counter: 19829; 3CLpro inhibitor: inactive; BoNT A protease: inactive

Results for COc1ccccc1N1CCN(Cc2ccc(Br)s2)CC1 ?
Anthrax LF inh2: inactive; BoNT-F LC inh: inactive; Autofluor counter: 20319; 3CLpro inhibitor: inactive; BoNT A protease: inactive

Results for CC(=O)c1ccc(N2CCN(C(=O)c3cc(-c4cccnc4)nc4ccc(Br)cc34)CC2)cc1 ?
Anthrax LF inh2: inactive; BoNT-F LC inh: inactive; Autofluor counter: inactive; 3CLpro inhibitor: inactive; BoNT A protease: inactive

Results for COc1ccc(/C=N/N2CCN(Cc3ccc(C)cc3)CC2)cc1Br ?
Anthrax LF inh2: inactive; BoNT-F LC inh: 43; Autofluor counter: inactive; 3CLpro inhibitor: inactive; BoNT A protease: inactive

Results for CCC(=NCCO)c1c(O)n(-c2ccc(Cl)cc2)c(=O)[nH]c1=O ?
Anthrax LF inh2: inactive; BoNT-F LC inh: inactive; Autofluor counter: 23929; 3CLpro inhibitor: inactive; BoNT A protease: inactive

How did COc1ccc(-c2cc3nc(C4CCN(C(=O)OC(C)(C)C)CC4)c(C(=O)O)cn3n2)cc1 do in these assays?
Anthrax LF inh2: inactive; BoNT-F LC inh: inactive; Autofluor counter: 22638; 3CLpro inhibitor: inactive; BoNT A protease: inactive

How did O=C(/C=C/c1cccc(Cl)c1)NCc1cccs1 do in these assays?
Anthrax LF inh2: inactive; BoNT-F LC inh: inactive; Autofluor counter: 21424; 3CLpro inhibitor: inactive; BoNT A protease: inactive

Results for O=C(CCCl)Nc1cc(SCCO)cc([N+](=O)[O-])c1 ?
Anthrax LF inh2: inactive; BoNT-F LC inh: inactive; Autofluor counter: 20902; 3CLpro inhibitor: inactive; BoNT A protease: inactive

Results for CN(CC(=O)Nc1cccc(F)c1)C(=O)CCCc1c[nH]c2ccccc12 ?
Anthrax LF inh2: inactive; BoNT-F LC inh: inactive; Autofluor counter: inactive; BoNT A protease: inactive

What do the screens show for `COc1ccc(CNC(=O)CN2C(=O)C3CCCN3c3ncc(Cl)cc32)cc1` (centres undefined)?
Anthrax LF inh2: inactive; BoNT-F LC inh: inactive; Autofluor counter: 21975; 3CLpro inhibitor: inactive; BoNT A protease: inconclusive

How did Clc1ccc(-c2nnsc2SCc2ccccc2)cc1 do in these assays?
Anthrax LF inh2: inactive; BoNT-F LC inh: inactive; Autofluor counter: 22947; 3CLpro inhibitor: inactive; BoNT A protease: inactive

Results for Nc1nc(-c2ccc(Cl)cc2)c(S(=O)(=O)c2ccccc2)s1 ?
Anthrax LF inh2: inactive; BoNT-F LC inh: inactive; Autofluor counter: inactive; 3CLpro inhibitor: inactive; BoNT A protease: inactive

How did CCn1c(SCc2nc(CC(=O)Nc3ccccc3OC)no2)nnc1-c1cccs1 do in these assays?
Anthrax LF inh2: inactive; BoNT-F LC inh: inactive; Autofluor counter: 22928; 3CLpro inhibitor: inactive; BoNT A protease: inactive

What do the screens show for `COc1ccccc1-n1c(SCC(N)=O)nnc1-c1ccc(S(=O)(=O)N2CCCCC2)cc1`?
Anthrax LF inh2: inactive; BoNT-F LC inh: inactive; Autofluor counter: 22234; 3CLpro inhibitor: inactive; BoNT A protease: inactive

How did COCCN(C(=O)CSc1nnc(C)n1-c1ccc(C)cc1)c1c(N)n(Cc2ccccc2)c(=O)[nH]c1=O do in these assays?
Anthrax LF inh2: inactive; BoNT-F LC inh: inactive; Autofluor counter: 17749; BoNT A protease: inactive

Results for CCOc1ccccc1NC(=O)c1ccc(NC(=O)c2ccco2)cc1 ?
Anthrax LF inh2: inactive; BoNT-F LC inh: inactive; Autofluor counter: inactive; 3CLpro inhibitor: inactive; BoNT A protease: inactive

What do the screens show for `O=C(/C=C/c1ccccc1)NC1CC2CCC1C2` (centres undefined)?
Anthrax LF inh2: inactive; BoNT-F LC inh: inactive; Autofluor counter: inactive; 3CLpro inhibitor: inactive; BoNT A protease: inactive

Results for CC1(CCC#N)N=C(SCCC#N)N(c2ccccc2)C1=O (centres undefined) ?
Anthrax LF inh2: inactive; BoNT-F LC inh: inactive; Autofluor counter: 23294; 3CLpro inhibitor: inactive; BoNT A protease: inconclusive

What do the screens show for `CCC(NC(=O)c1ccccc1O)c1ccccc1` (centres undefined)?
Anthrax LF inh2: inactive; BoNT-F LC inh: inactive; Autofluor counter: inactive; 3CLpro inhibitor: inactive; BoNT A protease: inactive

How did CCOc1ccccc1C1C(C#N)=C(N)SC(N)=C1C#N do in these assays?
Anthrax LF inh2: inactive; BoNT-F LC inh: 51; Autofluor counter: inactive; 3CLpro inhibitor: inactive; BoNT A protease: inactive

How did Cc1ccc2cc(C)c(N3CCN(c4ccccn4)CC3)nc2c1 do in these assays?
Anthrax LF inh2: inactive; BoNT-F LC inh: inactive; Autofluor counter: 23535; 3CLpro inhibitor: inactive; BoNT A protease: inactive

How did CS(=O)(=O)N(CC(=O)N1CCN(c2ccc(F)cc2)CC1)c1ccc(F)c(Cl)c1 do in these assays?
Anthrax LF inh2: inactive; BoNT-F LC inh: inactive; Autofluor counter: 24225; 3CLpro inhibitor: inactive; BoNT A protease: inconclusive

What do the screens show for `O=c1cc[nH]c2c(Cl)cccc12`?
Anthrax LF inh2: inactive; BoNT-F LC inh: inconclusive; Autofluor counter: inactive; 3CLpro inhibitor: inactive; BoNT A protease: inactive

What do the screens show for `O=C(c1cccs1)N1CCN(C(=O)C2CCCO2)CC1` (centres undefined)?
Anthrax LF inh2: inactive; BoNT-F LC inh: inactive; Autofluor counter: 19685; 3CLpro inhibitor: inactive; BoNT A protease: inactive

What do the screens show for `O=C(COc1ccc(S(=O)(=O)NC2CCCCC2)cc1)N1CCN(c2cccc(Cl)c2)CC1`?
Anthrax LF inh2: inactive; BoNT-F LC inh: inactive; Autofluor counter: 22384; 3CLpro inhibitor: inactive; BoNT A protease: inactive

What do the screens show for `CCCN1CCCc2cc(CN(CCCN3CCOCC3)C(=O)Nc3ccc(OCC)cc3)ccc21`?
Anthrax LF inh2: inactive; BoNT-F LC inh: inactive; Autofluor counter: 22682; 3CLpro inhibitor: inactive; BoNT A protease: inactive

Results for COc1ccc(C2CC(=O)c3cnn(-c4nc(C)cc(C)n4)c3C2)cc1OC (centres undefined) ?
Anthrax LF inh2: inactive; BoNT-F LC inh: inconclusive; Autofluor counter: inactive; 3CLpro inhibitor: inactive; BoNT A protease: inactive

What do the screens show for `C(=N\Nc1nc(-c2ccccc2)cs1)/c1ccco1`?
Anthrax LF inh2: inactive; BoNT-F LC inh: inactive; Autofluor counter: inactive; 3CLpro inhibitor: inactive; BoNT A protease: inactive

How did CCC(c1nc2ccccc2c(=O)n1CCN1CCOCC1)N1C(=O)c2ccccc2C1=O (centres undefined) do in these assays?
Anthrax LF inh2: inactive; BoNT-F LC inh: inactive; Autofluor counter: 20159; 3CLpro inhibitor: inactive; BoNT A protease: inactive

What do the screens show for `O=[N+]([O-])c1ccc(C=CC=Cc2ccccc2)cc1`?
Anthrax LF inh2: inactive; BoNT-F LC inh: inactive; Autofluor counter: inactive; BoNT A protease: inactive

Results for Cc1ccc(-c2nc3ccc(Cl)cc3c(=O)n2O)cc1 ?
Anthrax LF inh2: inactive; BoNT-F LC inh: inactive; Autofluor counter: inactive; 3CLpro inhibitor: inactive; BoNT A protease: inactive

What do the screens show for `CCCCNCC#CCOc1cc(C)ccc1C(C)C`?
Anthrax LF inh2: inactive; BoNT-F LC inh: inactive; Autofluor counter: inactive; 3CLpro inhibitor: inactive; BoNT A protease: inactive
